This note sets out measurements from PMC7862700, “An all-to-all approach to the identification of sequence-specific readers for epigenetic DNA modifications on cytosine”.

Common to all, as to assay: DAPPL (digital affinity profiling via proximity ligation, sequencing); 10 mM Tris-HCl pH 7.5, 50 mM NaCl, 1 mM DTT, 4% glycerol, room temperature, 30 min; GST-TFs on glutathione beads, 16-mer random dsDNA library, 0.1% formaldehyde crosslink after washing; high values mean tight binding
Common to all, as to conditions: protein: recombinant; tags: N-terminal GST; dsDNA, one strand shown

Test [1] concerns the target T1, FLI1 (Homo sapiens, UniProt Q01543 1-452).
T1 sequence: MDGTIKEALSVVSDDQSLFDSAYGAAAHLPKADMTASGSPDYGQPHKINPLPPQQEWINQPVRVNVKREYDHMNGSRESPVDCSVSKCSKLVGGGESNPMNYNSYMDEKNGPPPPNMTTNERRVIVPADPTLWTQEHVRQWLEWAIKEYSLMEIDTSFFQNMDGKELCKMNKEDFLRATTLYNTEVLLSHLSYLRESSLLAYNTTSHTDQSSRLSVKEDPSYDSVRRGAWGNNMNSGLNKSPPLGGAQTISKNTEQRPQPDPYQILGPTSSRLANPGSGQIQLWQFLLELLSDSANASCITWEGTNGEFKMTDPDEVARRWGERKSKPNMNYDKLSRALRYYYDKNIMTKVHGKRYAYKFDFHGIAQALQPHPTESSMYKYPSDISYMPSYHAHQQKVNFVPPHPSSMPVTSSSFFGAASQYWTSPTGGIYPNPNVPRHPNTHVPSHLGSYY
In short, it runs like this:
(§1)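 After expression in yeast as GST fusions, human transcription factors were bound to glutathione beads, DNA-barcoded and mixed with a tag-only sample. The pools were incubated with 200 nmole of a 16-mer random double-stranded DNA library in Tris/NaCl/DTT/glycerol buffer (30 min, room temperature), washed and crosslinked with 0.1% formaldehyde. Proximity ligation with BsaI/T4 ligase ran for 1 h at 37 °C, before PCR amplification and sequencing on an Illumina NextSeq500. Binding signal is a hexamer's read frequency for a factor divided by its frequency for the tag-only sample.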

For test [2], the target named is T2, ELK1 (Homo sapiens, UniProt P19419 1-428).
T2 sequence: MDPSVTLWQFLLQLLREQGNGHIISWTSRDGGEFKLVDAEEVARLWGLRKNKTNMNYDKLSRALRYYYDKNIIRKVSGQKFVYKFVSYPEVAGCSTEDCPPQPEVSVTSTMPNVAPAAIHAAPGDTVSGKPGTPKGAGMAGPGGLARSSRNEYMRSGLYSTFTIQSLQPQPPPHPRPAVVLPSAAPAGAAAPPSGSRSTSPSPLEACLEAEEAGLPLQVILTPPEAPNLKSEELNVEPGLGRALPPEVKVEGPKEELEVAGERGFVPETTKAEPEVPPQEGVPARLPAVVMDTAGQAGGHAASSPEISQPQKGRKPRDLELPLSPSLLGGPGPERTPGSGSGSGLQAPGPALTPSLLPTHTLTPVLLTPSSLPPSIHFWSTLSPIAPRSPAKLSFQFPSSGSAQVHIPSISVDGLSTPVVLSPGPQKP
Put shortly: as §1

In test [3] the target is T3, GABPA (Homo sapiens, UniProt Q06546 1-454).
T3 sequence: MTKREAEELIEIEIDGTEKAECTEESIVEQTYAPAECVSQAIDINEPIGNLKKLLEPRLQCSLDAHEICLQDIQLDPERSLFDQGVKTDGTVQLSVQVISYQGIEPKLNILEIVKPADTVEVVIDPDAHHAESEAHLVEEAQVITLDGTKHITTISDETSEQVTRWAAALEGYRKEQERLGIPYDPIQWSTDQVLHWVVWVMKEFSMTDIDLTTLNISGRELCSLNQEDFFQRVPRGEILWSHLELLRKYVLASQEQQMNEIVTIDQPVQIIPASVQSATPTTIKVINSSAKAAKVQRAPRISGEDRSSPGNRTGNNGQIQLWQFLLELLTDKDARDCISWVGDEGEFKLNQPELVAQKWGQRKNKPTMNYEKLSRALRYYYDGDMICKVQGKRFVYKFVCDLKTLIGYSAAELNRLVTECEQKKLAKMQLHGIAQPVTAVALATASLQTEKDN
Put shortly: as §1

In test [4] the target is T4, ERG (Homo sapiens, UniProt P11308 1-479).
T4 sequence: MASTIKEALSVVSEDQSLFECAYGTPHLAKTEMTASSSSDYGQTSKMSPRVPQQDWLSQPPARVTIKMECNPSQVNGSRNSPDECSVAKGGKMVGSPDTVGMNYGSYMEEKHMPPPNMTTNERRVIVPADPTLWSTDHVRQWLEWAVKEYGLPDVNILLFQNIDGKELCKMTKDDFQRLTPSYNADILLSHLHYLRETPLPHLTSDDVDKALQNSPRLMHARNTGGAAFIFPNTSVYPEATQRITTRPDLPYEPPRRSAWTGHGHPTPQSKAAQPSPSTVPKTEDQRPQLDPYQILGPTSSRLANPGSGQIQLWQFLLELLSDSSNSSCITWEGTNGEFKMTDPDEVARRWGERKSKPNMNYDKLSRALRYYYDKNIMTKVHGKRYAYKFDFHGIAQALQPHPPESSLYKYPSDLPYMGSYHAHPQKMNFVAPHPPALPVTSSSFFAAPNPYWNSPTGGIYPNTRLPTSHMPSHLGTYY
In short, it runs like this:
as §1

In test [5] the target is ELF1 (Homo sapiens, UniProt P32519 1-619). In short, it runs like this: as §1
Test [6] concerns the target T5, EHF (Homo sapiens, UniProt Q9NZC4 1-300).
T5 sequence: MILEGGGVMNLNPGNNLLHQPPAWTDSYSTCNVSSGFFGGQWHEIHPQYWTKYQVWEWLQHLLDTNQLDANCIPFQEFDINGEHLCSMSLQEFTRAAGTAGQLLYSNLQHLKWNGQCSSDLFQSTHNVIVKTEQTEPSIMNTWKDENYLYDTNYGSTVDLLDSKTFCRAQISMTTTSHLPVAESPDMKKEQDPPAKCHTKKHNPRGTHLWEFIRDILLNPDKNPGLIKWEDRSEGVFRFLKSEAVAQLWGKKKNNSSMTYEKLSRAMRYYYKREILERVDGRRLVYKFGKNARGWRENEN
Put shortly:
as §1

In test [7] the target is SPI1 (Homo sapiens, UniProt P17947 1-270). Put shortly:
as §1

Test [8] has as its target SPIB (Homo sapiens, UniProt Q01892 1-262). Put shortly:
as §1

In test [9] the target is T6, ELK3 (Homo sapiens, UniProt P41970 1-407).
T6 sequence: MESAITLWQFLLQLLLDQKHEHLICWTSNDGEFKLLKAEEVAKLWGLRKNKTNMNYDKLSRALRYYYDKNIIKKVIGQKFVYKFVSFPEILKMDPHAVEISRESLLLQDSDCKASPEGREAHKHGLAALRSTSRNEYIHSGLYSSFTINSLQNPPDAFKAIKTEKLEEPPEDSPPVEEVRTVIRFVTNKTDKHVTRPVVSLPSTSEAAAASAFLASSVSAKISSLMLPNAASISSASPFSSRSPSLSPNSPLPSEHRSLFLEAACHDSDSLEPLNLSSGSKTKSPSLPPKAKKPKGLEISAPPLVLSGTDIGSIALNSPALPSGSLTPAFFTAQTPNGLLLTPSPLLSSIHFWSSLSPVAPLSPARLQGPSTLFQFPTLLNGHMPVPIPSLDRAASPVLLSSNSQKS
Put shortly: as §1

Test [10] deals with T7, FEV (Homo sapiens, UniProt Q99581 1-238).
T7 sequence: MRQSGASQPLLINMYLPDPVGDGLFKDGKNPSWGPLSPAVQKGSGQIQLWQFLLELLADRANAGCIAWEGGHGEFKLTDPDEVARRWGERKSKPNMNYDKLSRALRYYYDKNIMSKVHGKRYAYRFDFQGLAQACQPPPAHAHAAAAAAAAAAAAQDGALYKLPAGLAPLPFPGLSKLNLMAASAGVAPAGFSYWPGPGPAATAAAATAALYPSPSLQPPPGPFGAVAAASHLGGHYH
In short, it runs like this: as §1

The target in test [11] is ETV5 (Homo sapiens, UniProt P41161 1-510). In short, it runs like this: as §1
Test [12] concerns the target T8, SPIC (Homo sapiens, UniProt Q8N5J4 1-248).
T8 sequence: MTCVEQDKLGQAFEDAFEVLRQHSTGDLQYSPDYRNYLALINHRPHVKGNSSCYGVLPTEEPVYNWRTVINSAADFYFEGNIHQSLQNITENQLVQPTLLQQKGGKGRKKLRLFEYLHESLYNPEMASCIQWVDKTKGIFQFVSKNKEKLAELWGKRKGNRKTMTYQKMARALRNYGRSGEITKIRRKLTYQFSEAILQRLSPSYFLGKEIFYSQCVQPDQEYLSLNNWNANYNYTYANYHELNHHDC
In short, it runs like this: as §1

The target of test [13] is ELF4 (Homo sapiens, UniProt Q99607 1-663). Put shortly:
as §1

The target in test [14] is ETV1 (Homo sapiens, UniProt P50549 1-477). Put shortly: as §1
For test [15], the target named is T9, ERF (Homo sapiens, UniProt P50548 1-548).
T9 sequence: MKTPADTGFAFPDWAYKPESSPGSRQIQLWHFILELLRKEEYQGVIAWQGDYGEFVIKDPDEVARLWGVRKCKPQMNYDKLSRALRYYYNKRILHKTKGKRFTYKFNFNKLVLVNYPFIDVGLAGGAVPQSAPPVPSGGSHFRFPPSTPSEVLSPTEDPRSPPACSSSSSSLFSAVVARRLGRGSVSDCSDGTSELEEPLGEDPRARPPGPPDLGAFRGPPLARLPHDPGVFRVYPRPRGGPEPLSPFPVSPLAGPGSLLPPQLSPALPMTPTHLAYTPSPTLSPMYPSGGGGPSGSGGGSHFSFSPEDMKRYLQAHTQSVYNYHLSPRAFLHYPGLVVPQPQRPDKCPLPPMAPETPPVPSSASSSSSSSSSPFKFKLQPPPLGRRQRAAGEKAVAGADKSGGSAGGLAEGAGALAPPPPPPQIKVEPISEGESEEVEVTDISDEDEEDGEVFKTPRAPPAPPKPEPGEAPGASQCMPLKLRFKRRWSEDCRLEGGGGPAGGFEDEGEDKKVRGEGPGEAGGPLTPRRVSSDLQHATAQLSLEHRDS
Put shortly:
as §1

Test [16] addresses T10, ETV3L (Homo sapiens, UniProt Q6ZN32 1-361).
T10 sequence: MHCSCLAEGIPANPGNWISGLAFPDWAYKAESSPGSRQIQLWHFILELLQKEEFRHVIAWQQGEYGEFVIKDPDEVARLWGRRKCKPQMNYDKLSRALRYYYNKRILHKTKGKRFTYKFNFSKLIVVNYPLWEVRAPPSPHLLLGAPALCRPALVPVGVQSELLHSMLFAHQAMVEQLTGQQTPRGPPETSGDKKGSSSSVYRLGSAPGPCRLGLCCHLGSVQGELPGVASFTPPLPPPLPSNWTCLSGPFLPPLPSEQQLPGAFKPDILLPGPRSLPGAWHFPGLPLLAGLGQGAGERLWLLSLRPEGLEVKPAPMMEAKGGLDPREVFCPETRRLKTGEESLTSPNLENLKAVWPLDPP
Put shortly:
as §1

The target in test [17] is T11, ETS2 (Homo sapiens, UniProt P15036 1-469).
T11 sequence: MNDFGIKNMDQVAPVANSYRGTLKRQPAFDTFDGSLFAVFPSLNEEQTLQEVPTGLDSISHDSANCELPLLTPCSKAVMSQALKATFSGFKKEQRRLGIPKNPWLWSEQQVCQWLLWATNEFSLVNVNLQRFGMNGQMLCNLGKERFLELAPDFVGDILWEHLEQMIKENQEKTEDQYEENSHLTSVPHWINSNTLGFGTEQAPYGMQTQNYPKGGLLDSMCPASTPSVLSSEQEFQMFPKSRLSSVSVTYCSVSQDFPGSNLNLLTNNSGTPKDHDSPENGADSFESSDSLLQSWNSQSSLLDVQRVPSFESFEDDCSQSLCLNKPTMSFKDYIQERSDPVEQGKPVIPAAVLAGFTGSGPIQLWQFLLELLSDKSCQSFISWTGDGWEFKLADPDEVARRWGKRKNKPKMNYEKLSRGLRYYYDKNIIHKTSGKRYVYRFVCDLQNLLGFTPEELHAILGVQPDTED
Put shortly: as §1

In test [18] the target is T12, ELF5 (Homo sapiens, UniProt Q9UKW6-2 1-255).
T12 sequence: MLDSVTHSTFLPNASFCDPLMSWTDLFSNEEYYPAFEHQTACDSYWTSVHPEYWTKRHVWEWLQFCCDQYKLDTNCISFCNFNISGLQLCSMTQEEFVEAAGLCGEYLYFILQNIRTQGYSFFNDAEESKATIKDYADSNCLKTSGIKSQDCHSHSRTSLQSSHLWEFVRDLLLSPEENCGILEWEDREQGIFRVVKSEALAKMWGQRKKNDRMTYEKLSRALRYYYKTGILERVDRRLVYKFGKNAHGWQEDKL
In short, it runs like this: as §1

The target in test [19] is T13, ETV3 (Homo sapiens, UniProt P41162-2 1-143).
T13 sequence: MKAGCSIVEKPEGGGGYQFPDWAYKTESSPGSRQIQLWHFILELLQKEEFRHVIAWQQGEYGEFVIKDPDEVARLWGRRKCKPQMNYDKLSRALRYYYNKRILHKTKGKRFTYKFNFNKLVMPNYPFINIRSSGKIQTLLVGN
Put shortly: as §1

Test [20] has as its target ETV6 (Homo sapiens, UniProt P41212 1-452). In short, it runs like this: as §1

ETV6, sequence (P41212 whole entry): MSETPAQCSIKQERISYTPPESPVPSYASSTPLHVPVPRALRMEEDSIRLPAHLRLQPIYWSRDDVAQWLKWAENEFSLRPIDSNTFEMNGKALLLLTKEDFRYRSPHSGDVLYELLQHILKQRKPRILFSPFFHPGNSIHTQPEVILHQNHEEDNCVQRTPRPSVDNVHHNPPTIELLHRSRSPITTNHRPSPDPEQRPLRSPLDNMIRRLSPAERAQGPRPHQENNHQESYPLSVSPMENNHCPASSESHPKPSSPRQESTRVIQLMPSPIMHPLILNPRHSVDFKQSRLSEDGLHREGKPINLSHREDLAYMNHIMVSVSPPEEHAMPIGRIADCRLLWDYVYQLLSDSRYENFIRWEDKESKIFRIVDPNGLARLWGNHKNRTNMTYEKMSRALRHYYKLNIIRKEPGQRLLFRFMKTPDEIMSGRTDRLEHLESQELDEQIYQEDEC
SPIB, sequence (Q01892 whole entry): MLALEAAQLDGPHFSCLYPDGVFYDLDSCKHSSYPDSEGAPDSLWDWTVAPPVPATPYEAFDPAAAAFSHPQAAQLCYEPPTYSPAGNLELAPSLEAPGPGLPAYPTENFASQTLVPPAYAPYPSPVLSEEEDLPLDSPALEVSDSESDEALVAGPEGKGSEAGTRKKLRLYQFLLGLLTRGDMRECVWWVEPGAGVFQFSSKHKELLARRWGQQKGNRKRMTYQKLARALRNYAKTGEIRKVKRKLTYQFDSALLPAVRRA
ELF1, sequence (P32519 whole entry): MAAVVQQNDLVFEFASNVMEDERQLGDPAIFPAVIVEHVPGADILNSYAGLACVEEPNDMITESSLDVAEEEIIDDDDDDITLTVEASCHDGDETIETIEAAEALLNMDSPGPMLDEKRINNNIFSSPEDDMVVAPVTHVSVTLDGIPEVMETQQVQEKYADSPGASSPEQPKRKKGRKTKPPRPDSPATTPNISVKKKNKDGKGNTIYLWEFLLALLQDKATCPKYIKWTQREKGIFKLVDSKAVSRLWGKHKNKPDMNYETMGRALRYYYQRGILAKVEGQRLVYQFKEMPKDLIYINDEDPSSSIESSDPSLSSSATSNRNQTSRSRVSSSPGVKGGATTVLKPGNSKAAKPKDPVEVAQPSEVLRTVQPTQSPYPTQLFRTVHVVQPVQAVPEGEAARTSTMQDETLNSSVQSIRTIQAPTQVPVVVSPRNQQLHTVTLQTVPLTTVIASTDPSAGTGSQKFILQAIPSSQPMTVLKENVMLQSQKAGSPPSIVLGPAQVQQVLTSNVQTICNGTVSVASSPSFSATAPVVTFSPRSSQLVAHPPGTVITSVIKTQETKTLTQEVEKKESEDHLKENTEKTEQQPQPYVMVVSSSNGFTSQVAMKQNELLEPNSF
ELF4, sequence (Q99607 whole entry): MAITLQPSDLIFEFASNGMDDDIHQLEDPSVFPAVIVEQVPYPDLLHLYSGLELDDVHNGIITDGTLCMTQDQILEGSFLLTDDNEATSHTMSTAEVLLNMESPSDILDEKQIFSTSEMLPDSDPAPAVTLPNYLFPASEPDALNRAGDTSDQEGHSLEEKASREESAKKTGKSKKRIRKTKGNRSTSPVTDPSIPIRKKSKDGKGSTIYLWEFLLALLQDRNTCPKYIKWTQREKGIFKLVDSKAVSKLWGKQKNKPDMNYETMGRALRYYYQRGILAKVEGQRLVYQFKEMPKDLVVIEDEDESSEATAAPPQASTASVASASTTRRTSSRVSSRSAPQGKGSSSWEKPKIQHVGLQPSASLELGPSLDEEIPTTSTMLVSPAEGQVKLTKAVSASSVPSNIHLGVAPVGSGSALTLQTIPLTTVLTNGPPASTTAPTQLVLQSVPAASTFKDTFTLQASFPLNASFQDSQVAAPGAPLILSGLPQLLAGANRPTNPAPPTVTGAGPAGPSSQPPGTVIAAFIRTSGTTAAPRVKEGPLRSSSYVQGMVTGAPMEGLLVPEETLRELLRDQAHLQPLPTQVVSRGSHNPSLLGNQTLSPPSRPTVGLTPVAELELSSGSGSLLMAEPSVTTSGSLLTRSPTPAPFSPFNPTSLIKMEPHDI
ETV5, sequence (P41161 whole entry): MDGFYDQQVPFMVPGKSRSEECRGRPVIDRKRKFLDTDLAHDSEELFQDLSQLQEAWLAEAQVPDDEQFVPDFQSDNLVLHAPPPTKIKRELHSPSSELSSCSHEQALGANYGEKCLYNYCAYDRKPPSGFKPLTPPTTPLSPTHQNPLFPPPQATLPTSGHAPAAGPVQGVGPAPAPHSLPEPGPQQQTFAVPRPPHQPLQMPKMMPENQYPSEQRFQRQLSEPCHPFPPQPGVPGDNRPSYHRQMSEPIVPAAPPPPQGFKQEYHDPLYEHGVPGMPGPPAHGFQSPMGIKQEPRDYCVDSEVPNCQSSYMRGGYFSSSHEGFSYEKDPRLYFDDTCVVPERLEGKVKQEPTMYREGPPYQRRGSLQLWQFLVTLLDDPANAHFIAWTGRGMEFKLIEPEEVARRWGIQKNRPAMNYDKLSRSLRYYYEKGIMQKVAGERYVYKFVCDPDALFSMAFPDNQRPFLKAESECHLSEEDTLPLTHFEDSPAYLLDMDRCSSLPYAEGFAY
ETV1, sequence (P50549 whole entry): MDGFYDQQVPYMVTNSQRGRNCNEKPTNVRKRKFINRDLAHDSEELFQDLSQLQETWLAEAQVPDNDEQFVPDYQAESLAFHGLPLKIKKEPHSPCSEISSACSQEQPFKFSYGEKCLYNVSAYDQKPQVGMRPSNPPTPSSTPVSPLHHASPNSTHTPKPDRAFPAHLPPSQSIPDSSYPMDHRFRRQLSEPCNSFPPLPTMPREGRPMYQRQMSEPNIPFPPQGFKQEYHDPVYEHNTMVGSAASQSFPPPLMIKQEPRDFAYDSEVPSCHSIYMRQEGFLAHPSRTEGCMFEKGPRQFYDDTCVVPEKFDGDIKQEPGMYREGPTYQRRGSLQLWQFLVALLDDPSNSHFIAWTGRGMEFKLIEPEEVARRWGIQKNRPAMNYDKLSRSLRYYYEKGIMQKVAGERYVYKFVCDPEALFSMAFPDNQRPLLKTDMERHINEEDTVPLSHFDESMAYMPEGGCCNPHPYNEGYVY

Take ACGTTG: the binding signal in test [1] is 1.14 fold enrichment (6-mer frequency, TF over GST control); in [2], 1.11 fold enrichment (6-mer frequency, TF over GST control); in [3], 1.05 fold enrichment (6-mer frequency, TF over GST control); in test [4], 1.05 fold enrichment (6-mer frequency, TF over GST control); in test [5], 1.03 fold enrichment (6-mer frequency, TF over GST control); in test [6], 1.07 fold enrichment (6-mer frequency, TF over GST control). The binding signal in test [7] is 1.08 fold enrichment (6-mer frequency, TF over GST control); in test [8] it was 1.02 fold enrichment (6-mer frequency, TF over GST control); in [9] it was 1.01 fold enrichment (6-mer frequency, TF over GST control); in test [10], 1.07 fold enrichment (6-mer frequency, TF over GST control); in test [11], 1.03 fold enrichment (6-mer frequency, TF over GST control); in test [12], 1.28 fold enrichment (6-mer frequency, TF over GST control). For the same sequence, the binding signal in test [13] is 1.13 fold enrichment (6-mer frequency, TF over GST control); in test [14] it was 1.06 fold enrichment (6-mer frequency, TF over GST control); in test [15], 1.07 fold enrichment (6-mer frequency, TF over GST control); in test [16] it was 1.08 fold enrichment (6-mer frequency, TF over GST control); in test [17], 1.07 fold enrichment (6-mer frequency, TF over GST control); in test [18], 1.02 fold enrichment (6-mer frequency, TF over GST control). In addition, the binding signal in [19] was 1.11 fold enrichment (6-mer frequency, TF over GST control); in [20] it was 1.11 fold enrichment (6-mer frequency, TF over GST control).
